# Reference: PubChem BioAssay AID2241 (Broad Institute, 2010)
# The whole screen tested about 21,000 compounds, of which about 110 (0.52%) were called active. The full list was thinned out, with actives kept by preference. Unmarked numbers belong to inactive results.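 Rule for the calls: active = most replicate scores above 10, or exactly half above 10 with mean activity above 10; inconclusive = mean activity below 10 while half the replicates exceed 10; inactive = most replicate scores below 10.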
# Assay: inducers of caspase activity in MEF A1-2A-BIM cells, primary screen, A1 inhibitor project, cell-based, CaspaseGlo luminescence (AID 2241);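 note: effector caspase 3 and 7 activity cleaving a DEVD luciferin substrate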
# Details: caspase-Glo luminescence, 3 h, active compounds read high, percent of clofoctol signal, DMSO as zero, concentration not given here
row,Compound,caspase activation
1,CCN(CC)C(=O)c1ccc(N(Cc2ccccc2Cl)S(C)(=O)=O)cc1,-0.556%
2,CN[C@@H]1C[C@H]2O[C@@](C)([C@@H]1OC)n1c3ccccc3c3c4c(c5c6ccccc6n2c5c31)C(=O)NC4,81% (active)
3,CC1N=C(c2ccccc2)c2ccccc2N(CCCOc2ccc(F)cc2)C1=O (stereo not given),-0.726%
4,C[C@H]1O[C@@H](O[C@H]2CC[C@]3(CO)C4CC[C@]5(C)[C@@H](C6=CC(=O)OC6)CC[C@]5(O)[C@@H]4CC[C@H]3C2)[C@H](O)[C@H](O)[C@@H]1O[C@@H]1O[C@H](CO)[C@@H](O)[C@H](O)[C@H]1O (stereo not given in full),-0.142%
5,Cc1ccc(CSc2nnc(OC(=O)N(C)C)n2-c2cccc(Cl)c2)cc1,-0.0343%
